Only some compounds are listed: those with a hit (about 19% of all), similar ones and a draw of the others.
HT1080-NT tox: kills 2HG-producing HT-1080-NT fibrosarcoma cells | HT-1080-NT fibrosarcoma viability, CellTiter-Glo ATP luminescence, 48 h | Potency, µM (highest dose often 46.1 µM), for inactives: at the highest dose activity, negative = less viability, actives largely listed as cytotoxic | hit rate 1.6% among 360,000 | AID 686970;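 also: NT is the 2HG producing partner of a matched IDH1 knockdown line; potency is read from the fitted curve at half-maximal effect; 0% = DMSO-treated cells and -100% = media-only wells without cells; nearly all actives have a fitted effect of over 55% in size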
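Toxicity toward the 2HG-producing NT line was scored as %Activity, normalised to DMSO and no-cell wells, from CellTiter-Glo luminescence after 48 hours' treatment.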
IL1B secr inh: inhibitors of inflammasome signaling (IL-1 beta secretion); activity change, % at 57.5 µM; hit rate 4.7% among 360,000; THP-1 LPS/ATP IL-1B secretion, AlphaLISA, 16 h; active compounds read low; in the data active = activity change below about -50%; inconclusive = mostly about -30% to -49%
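THP-1 cells pretreated 1 hr with compounds (up to 57.5 uM final), then stimulated with LPS (250 ng/mL final) plus ATP (1.25 mM final); secreted IL-1B measured by AlphaLISA after 16 hr, decreased signal indicating inhibition.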
HT1080 IDH1KD tx: HT-1080 IDH1 knockdown cell toxicity (counter line) | Potency, µM (top dose mostly 46.1 µM), for the others: at the top dose activity, negative = toxicity, usual class: cytotoxic | hit rate 2% among 360,000 | HT-1080 IDH1 knockdown viability, ATP luminescence, 48 h | AID 686971;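 also: potency is read from the fitted curve at half-maximal effect; 0% = DMSO wells and -100% = cell-free medium wells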
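Assay cells: HT-1080 with IDH1 knockdown, 750 per well, RPMI/5% FBS. Exposure: 48 h at 37 °C following 2 h pre-incubation. Read: CellTiter-Glo luminescence; fitted concentration-response, curve class assigned.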
TDP1 cell noCPT: qHTS for Inhibitors of human tyrosyl-DNA phosphodiesterase 1 (TDP1): qHTS in cells in absence of CPT; hit rate 15% among 420,000; Potency, µM (top dose mostly 46.2 µM), for inactives: top-dose activity change, negative = growth inhibition, actives largely listed as inhibitors; DT40 Tdp1-/- hTDP1 cells, no CPT, ATP luminescence, 48 h; also: potency is read from the fitted curve at half-maximal effect; nearly all actives have a fitted effect of over 55% in size
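A cellular qHTS used chicken DT40 cells lacking endogenous Tdp1 but carrying stably transfected human TDP1. Compounds were applied without camptothecin, and cell growth kinetics were judged by ATP-dependent luminescence after ≥48 hr.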
uPA surface inh: cell surface uPA generation inhibition | hit rate 0.31% among 330,000 | AID 540303 | Potency, µM (highest dose often 38.3 µM), inactives show top-dose activity change, negative = inhibition, actives largely listed as inhibitors | cell surface uPA generation assay, qHTS; active = well fitted inhibition curve with a large enough effect; inconclusive = small, poorly fitted or top-dose-only effect; inactive = no such curve, though single readings can be large or run the other way; tested in mouse RAW 264.7 cells; also: potency is read from the fitted curve at half-maximal effect; nearly all actives have a fitted effect of over 55% in size
TDP1 cell CPT: growth inhibition of DT40 Tdp1-/-;hTDP1 cells with camptothecin (screen for TDP1 inhibitors) | hit rate 12% among 420,000 | AID 686979 | Potency, µM (doses to about 46.2 µM), inactives show top-dose activity change, negative = growth inhibition, usual class: inhibitors | chicken DT40 Tdp1-/-;hTDP1 cells + 20 nM CPT, ATP luminescence, 48 h; also: potency is read from the fitted curve at half-maximal effect; nearly all actives have a fitted effect of over 55% in size
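Chicken DT40 Tdp1-/- cells complemented with human TDP1, 400 cells/well, exposed to compounds plus 20 nM camptothecin for at least 48 h at 37 C; viability read as ATP content by CellTiter-Glo luminescence.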
The depositor's hits bear a star; ! = repeats disagree; [ ] = remark or other dose. Unless noted, calls follow the shape of the dose curve; as a rule, active = well fitted curve in the direction sought with a large enough effect; inconclusive = small, poorly fitted or top-dose-only effect, or another doubt; inactive = no such curve, though single readings can be large; an effect the other way counts as inactive or inconclusive. Unless noted, % is scaled to controls: 0 for no effect and ±100 for the full control effect.

Screening COc1cccc(/C=N/Nc2nnc(C)n2N)c1OCc1ccccc1Cl returned HT1080-NT tox 6%, IL1B secr inh 33, HT1080 IDH1KD tx 9%, TDP1 cell noCPT 23µM*, uPA surface inh -9% and TDP1 cell CPT inconclusive.
Screening COC(=O)c1scc(-c2ccc(C)cc2)c1S(=O)(=O)Nc1ccc(N(C)C)cc1 returned TDP1 cell noCPT 15µM* and TDP1 cell CPT 16µM*.
Screening Cc1cc2n(n1)CCC(=O)N2Cc1ccc(C(=O)Nc2cccc(C(F)(F)F)c2)cc1 returned TDP1 cell noCPT 15µM* and TDP1 cell CPT 15µM*.
`COc1ccc(-c2cc(CCCC(=O)NCc3ccccn3)no2)cc1` gave HT1080-NT tox -19%, IL1B secr inh 1, HT1080 IDH1KD tx 0%, TDP1 cell noCPT 16µM*, uPA surface inh inconclusive and TDP1 cell CPT inconclusive.
`O=C(Nc1cccc(Cl)c1Cl)c1cc2nc(-c3ccc4c(c3)OCO4)cc(C(F)(F)F)n2n1` gave TDP1 cell noCPT 6% and TDP1 cell CPT 4%.
O=C(O)c1ccc(N/N=C/c2ccc(-c3ccccc3)cc2)cc1 was read as HT1080-NT tox 16µM*, IL1B secr inh -17, HT1080 IDH1KD tx 10µM*, TDP1 cell noCPT -7%, uPA surface inh 1% and TDP1 cell CPT -7%.
For CC(C)c1ccc(NC(=O)c2ccc(-c3ccnn3C)c3ccoc23)cc1 the results were HT1080-NT tox 15µM*, IL1B secr inh 15, HT1080 IDH1KD tx 18µM*, TDP1 cell noCPT 21µM* and TDP1 cell CPT 16µM*.
`CC(=O)c1ccc(-c2ccc(C(=O)Nc3nc(C)c(C(C)=O)s3)o2)cc1` gave HT1080-NT tox 3%[9.24 µM], IL1B secr inh -3, HT1080 IDH1KD tx 13%, TDP1 cell noCPT -19%, uPA surface inh 6% and TDP1 cell CPT -26%.
For CCCN(CCC)CCCNC(=O)c1ccc2c(Cl)c3c(nc2c1)CCC3 the results were HT1080-NT tox inconclusive, IL1B secr inh -67*, HT1080 IDH1KD tx 21µM*, TDP1 cell noCPT 18µM*, uPA surface inh -1% and TDP1 cell CPT inconclusive.
For O=C(COc1cccc(C(F)(F)F)c1)NNC(=O)c1ccc(=O)[nH]c1 the results were HT1080-NT tox 6%, IL1B secr inh 7, HT1080 IDH1KD tx 4%, TDP1 cell noCPT 18%, uPA surface inh 7% and TDP1 cell CPT -8%.
Screening COc1ccc(-n2c(C)cc(C(=O)CN3C(=O)c4ccccc4C3=O)c2C)cc1 returned HT1080-NT tox -21%, IL1B secr inh -12, HT1080 IDH1KD tx -2%, TDP1 cell noCPT inconclusive, uPA surface inh -15% and TDP1 cell CPT -11%.
Screening COc1ccc(OCC(=O)OCC(=O)Nc2ccc3[nH]c(=O)[nH]c3c2)cc1 returned HT1080-NT tox 9%, IL1B secr inh 3, HT1080 IDH1KD tx 9%, TDP1 cell noCPT 9%, uPA surface inh 5% and TDP1 cell CPT -4%.
Screening CCOC(=O)C1=C(COC(=O)CNS(=O)(=O)c2ccc(C)c(C)c2)NC(=O)NC1C (stereo not drawn) returned HT1080-NT tox 3%, IL1B secr inh 16, HT1080 IDH1KD tx 10%, TDP1 cell noCPT -2% and TDP1 cell CPT -8%.
COc1ccc(C(=O)NNC(=S)NC(=O)c2cc(-c3ccccc3)nc3ccccc23)cc1 was read as HT1080-NT tox inconclusive, IL1B secr inh -7, HT1080 IDH1KD tx inconclusive, TDP1 cell noCPT 16µM*, uPA surface inh -1% and TDP1 cell CPT inconclusive.
`NS(=O)(=O)c1ccc(CNC(=O)c2ccc3c(=O)n4c(nc3c2)CCC4)cc1` gave HT1080-NT tox 7%, IL1B secr inh 4, HT1080 IDH1KD tx 10%, TDP1 cell noCPT 3%, uPA surface inh 2% and TDP1 cell CPT 23%.
Screening CC(=O)N1CCN(c2csc3ccc(F)cc3c2=O)CC1 returned TDP1 cell noCPT -8% and TDP1 cell CPT -15%.
`CN(Cc1ccc(OC(F)F)cc1)C(=O)c1cccc(S(=O)(=O)N2CCN(Cc3ccccc3)CC2)c1` gave HT1080-NT tox -22%, IL1B secr inh -60*, HT1080 IDH1KD tx -17%, TDP1 cell noCPT 8.2µM*, uPA surface inh -11% and TDP1 cell CPT 9.2µM*.
`COc1ccccc1/C=C/c1ccnc2ccccc12` gave TDP1 cell noCPT 14µM* and TDP1 cell CPT inconclusive.
`O=C(c1ccoc1)N1CCN(c2cc(-c3cccnc3)nc3cc(-c4cccc(Cl)c4)nn23)CC1` gave HT1080-NT tox -3%, IL1B secr inh inconclusive, HT1080 IDH1KD tx -3%, TDP1 cell noCPT 7.3µM* and TDP1 cell CPT 18µM*.
`O=C(Nc1nnc(-c2ccncc2)o1)c1ccc2ccccc2c1` gave HT1080-NT tox -12%, IL1B secr inh 31, HT1080 IDH1KD tx -12%, TDP1 cell noCPT 7.3µM*, uPA surface inh -2% and TDP1 cell CPT 8.2µM*.
For CNC(=O)c1c(O)c2cccc3c2n(c1=O)CCC3 the results were HT1080-NT tox 2%, IL1B secr inh -1, HT1080 IDH1KD tx -1%, TDP1 cell noCPT inconclusive, uPA surface inh -5% and TDP1 cell CPT -24%.
CCOC(=O)C1=CCN(S(=O)(=O)c2ccccc2C)C1c1ccc(C)cc1 (stereo not drawn) was read as HT1080-NT tox -1%, IL1B secr inh 16, HT1080 IDH1KD tx -1%, TDP1 cell noCPT inconclusive and TDP1 cell CPT inconclusive.
`NS(=O)(=O)c1ccc(CCNC(=O)c2ccc3nccnc3c2)cc1` gave HT1080-NT tox 7%, IL1B secr inh 44, HT1080 IDH1KD tx 11%, TDP1 cell noCPT -23%, uPA surface inh 5% and TDP1 cell CPT -8%.
`CN1CCC(CN2c3ccccc3Sc3ccccc32)C1` (stereo not drawn) gave TDP1 cell noCPT 12µM* and TDP1 cell CPT 19µM*.
Screening CCCN(C(=O)Cc1c(C(=O)O)n(C)c2ccccc12)c1cccc(C)c1 returned HT1080-NT tox -7%, IL1B secr inh 23, HT1080 IDH1KD tx 0%, TDP1 cell noCPT 8%, uPA surface inh 9% and TDP1 cell CPT 1%.
Screening CCN(CC)CCCNC(=O)CCn1nc(-c2ccccc2)ccc1=O returned HT1080-NT tox -5%, IL1B secr inh -14, HT1080 IDH1KD tx 0%, TDP1 cell noCPT -22%, uPA surface inh 7% and TDP1 cell CPT -4%.
`CCC(CC)C(=O)N(C)c1c(C)nc2c(OCc3ccccc3C)cccn12` gave HT1080-NT tox -13%, IL1B secr inh 0, HT1080 IDH1KD tx inconclusive, TDP1 cell noCPT 7.3µM* and TDP1 cell CPT 6.5µM*.

Assay outcomes as filed in PubChem BioAssay.
